Measured values from PubChem BioAssay AID2018 (Sanford-Burnham Center for Chemical Genomics, 2009).
Among all 1,200 compounds or so, about 600 (50%) were called active. Rule as the data show it: active = inhibition above about 42%; inactive = the rest. So high a share suggests a set chosen from earlier hits. The list shows a part of the results. Potency and affinity values are given separately.

target: SUMO-conjugating enzyme UBC9 (Homo sapiens) (UniProt P63279); test: SUMOylation inhibitor hit validation, confirmation, SUMOylation inhibitor project, biochemical, AlphaScreen (AID 2018); details: AlphaScreen in vitro SUMOylation assay; at 35 µM; hits give high values
Sequence (P63279 whole entry, looked up): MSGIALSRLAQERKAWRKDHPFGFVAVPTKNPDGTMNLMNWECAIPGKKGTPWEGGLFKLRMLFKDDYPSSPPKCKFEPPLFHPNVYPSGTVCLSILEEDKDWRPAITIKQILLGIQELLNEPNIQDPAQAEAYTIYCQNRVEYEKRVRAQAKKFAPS

SMILES | inhibition
CC(C)C(=O)Nc1cccc(C(=O)NCc2ccc3c(c2)OCO3)c1 | 13.6% (inactive)
Oc1ccc(N=Cc2c(O)ccc3ccccc23)cc1 | 21.9% (inactive)
O=C(CSc1ccc(Br)c2cccc(Cl)c12)Nc1ccc(S(=O)(=O)Nc2nccs2)cc1 | 101% (active)
CC(=O)NC(=S)Nc1ccc(NC(=S)NC(=O)/C=C/c2ccco2)cc1 | 7.8% (inactive)
COc1ccc(C=Nc2cccc3ncccc23)cc1 | 16.5% (inactive)
CC1=NN(c2ccc(C)cc2C)C(=O)C1C(c1cccc(O)c1)C1C(=O)N(c2ccc(C)cc2C)N=C1C (configuration not stated) | 81.1% (active)
COc1ccc(O)c(C(c2c(C)[nH][nH]c2=O)c2c(C)[nH][nH]c2=O)c1 | 17.7% (inactive)
COc1ccc(S(=O)(=O)/N=C2/NC(=O)/C(=C\c3ccco3)S2)cc1 | 40.6% (inactive)
O=C1C=C(N(CCO)Cc2ccccc2)c2ccccc2C1=O | 101% (active)
CCOCCCN1CN(Cc2ccco2)CNC1=S | 4.1% (inactive)
CCCCCCC(C)OC(=O)c1ccccc1C(=O)O (configuration not stated) | 10.7% (inactive)
CC(=O)Oc1ccc2c(C)c(CC(C)O)c(=O)oc2c1 (configuration not stated) | -6.6% (inactive)
Cc1nc2c3cc(F)ccc3n(Cc3ccc(F)cc3)c2s1 | 20.7% (inactive)
COc1ccc(Br)cc1CNc1ccc(O)cc1 | 63.1% (active)
Nc1ccc2nc(-c3ccccc3)sc2c1 | -1.4% (inactive)
COc1ccc(-c2ccc(C(c3c(C)[nH][nH]c3=O)c3c(C)[nH][nH]c3=O)o2)c([N+](=O)[O-])c1 | 73.1% (active)
CCC(NC(=O)Nc1ccc(O)cc1)(C(F)(F)F)C(F)(F)F | -10.3% (inactive)
Cc1ccccc1N=Cc1cc2c(cc1[N+](=O)[O-])OCO2 | 43.9% (active)
N#CC1=C(N)Oc2n[nH]c(-c3cccs3)c2C1c1cccs1 (configuration not stated) | 33.5% (inactive)
Oc1ccc(NC(=S)Nc2ccc(O)cc2)cc1 | 19.5% (inactive)
O=C(CNc1ccc2ccccc2c1)N/N=C/c1cc2ccccc2nc1Cl | 37.3% (inactive)
S=c1[nH]nc(-c2cc(-c3ccco3)[nH]n2)n1-c1cccc2ccccc12 | 46.9% (active)
COc1ccc(-n2nc3cc(C)c(N)c(Br)c3n2)cc1 | 18.3% (inactive)
COc1ccc(N2C(=O)[C@@H]3[C@H](C2=O)[C@H]2c4ccccc4C=CN2[C@@H]3C(C)=O)cc1 | 53.6% (active)
COc1ccc(/C=N/N=C2/CC(C)(C)Cc3n[nH]c(=O)cc32)cc1 | 26.2% (inactive)

SMILES | inhibition
O=C(Nc1ccccc1F)Nc1cc(S(=O)(=O)N2CCOCC2)ccc1N1CCCC1 | 13.5% (inactive)
COc1ccc(NCc2cc3ccccc3[nH]c2=O)cc1 | 46.4% (active)
O=S(=O)(Nc1ccc2c(c1)nc1n2CCN(Cc2ccccc2)C1)c1ccccc1 | -3.3% (inactive)
Cc1sc2nc3ccc(NCc4ccco4)nn3c(=O)c2c1C | 0.9% (inactive)
CN1CCCc2cc3c(C(F)(F)F)cc(=O)oc3nc21 | -9% (inactive)
Cc1occc1C(=O)N1CCN(c2ccccc2)CC1 | 19.6% (inactive)
Cc1ccc(S(=O)(=O)C(C#N)c2nc3ccccc3nc2N2CCCC2)cc1 (configuration not stated) | 44.2% (active)
Cc1cc2oc(C(=O)Nc3ccc(S(=O)(=O)Nc4nccs4)cc3)cc(=O)c2cc1Cl | 75% (active)
O=C(NN1C(=O)CSC1=S)C(=O)NN1C(=O)CSC1=S | 102% (active)
COc1cc2c(C#N)c(N3CCN(C)CC3)nc(N)c2c(N)n1 | 21.5% (inactive)
O=C1S/C(=C\C=C\c2ccco2)C(=O)N1c1ccc(O)cc1 | 40.4% (inactive)
CCC(C)(C)n1nnnc1CN(Cc1cc2cc(OC)c(OC)cc2[nH]c1=O)C1CCCC1 | 2.2% (inactive)
Cc1ccccc1S(=O)(=O)Nc1nc2ccccc2nc1N1CCc2ccccc2C1 | -43.2% (inactive)
Cc1[nH][nH]c(=O)c1C(c1ccc(-c2ccc(Cl)cc2)o1)c1c(C)[nH][nH]c1=O | 66.7% (active)
COc1ccccc1Oc1c(C)oc2cc(OC(=O)c3ccco3)ccc2c1=O | 18.7% (inactive)
COn1c(C)c(C)c2c3nonc3ccc21 | 19.1% (inactive)
COc1ccc2nc(-c3ccco3)c(-c3ccco3)nc2c1 | 76.8% (active)
Cc1cc(C)c(S(=O)(=O)Nc2cc(SCC(=O)O)c(O)c3ccccc23)cc1C | 43.1% (active)
Nc1ccc(-c2nc3ccc(N)cc3[nH]2)cc1 | -8.6% (inactive)
O=C(CSc1nnc(-c2ccco2)c(-c2ccco2)n1)c1ccccc1 | 76.2% (active)
CCOC(=O)c1c(C)oc2c1C(=O)c1ccccc1C2=O | 47.8% (active)
O=C1OC(Nc2ccc3ncccc3c2)c2ccccc21 (configuration not stated) | 2.1% (inactive)
Cc1cc(C)c(S(=O)(=O)NCC23C=CC(O2)C2C(=O)N(c4ccccc4)C(=O)C23)c(C)c1 (configuration not stated) | -6.4% (inactive)
COc1ccccc1CCn1c(N)c(C#N)c2nc3ccccc3nc21 | 22.4% (inactive)
CCOc1ccc(C2Nc3cccc4cccc(c34)N2)cc1OC | 73.4% (active)

SMILES | inhibition
Cc1ncc(CO)c(/C=N/NC(=O)c2cc(O)c(O)c(O)c2)c1O | 99.6% (active)
COC(=O)c1ccccc1NC1=C/C(=N\S(=O)(=O)c2cccs2)c2ccccc2C1=O | 102% (active)
COc1ccc(CNC(=O)c2c(C)oc3c2C(=O)c2ccccc2C3=O)cc1 | 49.7% (active)
C=CCOC(=O)C(C#N)c1nc2ccccc2nc1N1CCN(Cc2ccccc2)CC1 (configuration not stated) | 22.9% (inactive)
Nc1ccc2nn(-c3cccc4ccccc34)nc2c1 | 43.5% (active)
O=C(CC1Nc2cccc3cccc(c23)NC1=O)Nc1ccccc1 (configuration not stated) | 30.7% (inactive)
CCc1ccccc1NC(=O)Nc1cccn(Cc2ccccc2F)c1=O | 2.6% (inactive)
N#Cc1c2ccc(OCC(N)=O)cc2n2ccccc12 | 56.5% (active)
CSc1ccc(-c2cc(=O)c3ccccc3o2)cc1 | -11% (inactive)
COc1ccc2nc(NC(=O)CCc3ccc(OC)c(OC)c3)sc2c1 | -27% (inactive)
CNCc1ccccc1Sc1ccc(O)c(O)c1 | -26.2% (inactive)
CCC(NC(=O)Cc1c(C)c2c(cc(C)c3c(C)c(C)oc32)oc1=O)C(=O)O (configuration not stated) | 26.9% (inactive)
O=C(CCc1ccccc1)NNc1cc(N2CCCCC2)nc(N2CCCCC2)n1 | 50% (active)
O=C(NCc1ccccc1)Nc1cccn(Cc2c(F)cccc2Cl)c1=O | -15.7% (inactive)
Cc1ccc(C)c(S(=O)(=O)Nc2ccc(O)c3ccccc23)c1 | 39.8% (inactive)
O=C(O)c1ccc(N2N=C(c3ccccc3)CC2c2ccccc2)cc1 (configuration not stated) | -14.9% (inactive)
COc1cc(OC)c(C2Nc3cccc4cccc(c34)N2)c(OC)c1 | 91.3% (active)
C=CCNC(=O)C(C#N)c1nc2ccccc2nc1N1CCCCCC1 (configuration not stated) | 30.3% (inactive)
CCOc1ccc(S(=O)(=O)N2CCCC(C(=O)NCc3ccco3)C2)cc1 (configuration not stated) | 4.2% (inactive)
CC(C)N1C(=O)CC(Nc2cccc3cccc(N)c23)C1=O (configuration not stated) | 0.8% (inactive)
COc1ccccc1/C=N/NC(=O)c1ccc(CN2C(=O)c3cccc4cccc2c34)cc1 | -17.1% (inactive)
COc1cccc(CNc2cccc3cccnc23)c1O | 43.5% (active)
CC1(C)Nc2ccc(O)cc2-c2c1ssc2=S | 59.8% (active)
CCOC(=O)C(CCCCOc1ccc([N+](=O)[O-])cc1)C(=O)OCC | -21.9% (inactive)
N#Cc1c(N(CCO)CCO)nc(N)c2c(N)nc3c(c12)CC(=O)N3Cc1cccs1 | 52.9% (active)

SMILES | inhibition
Cc1ccc(NC2=CC(=O)C(=O)c3ccccc32)cc1 | 100% (active)
Cc1cc2n(n1)SC(Nc1cccc3ccccc13)N2 (configuration not stated) | 14% (inactive)
CCOc1ccccc1Oc1c(C)oc2c(CN3CCN(C)CC3)c(O)ccc2c1=O | -5.4% (inactive)
O=C(NC1(O)C(=O)c2ccccc2C1=O)c1c(Cl)cccc1Cl | 101% (active)
O=C1C(NS(=O)(=O)c2cccs2)=C(N2CCN(c3cccc(C(F)(F)F)c3)CC2)C(=O)c2ccccc21 | 88.2% (active)
O=c1c(=Nc2ccccc2O)c(=O)c2ccccc12 | 9.9% (inactive)
O=C(Nc1ccc2nc(-c3ccco3)c(-c3ccco3)nc2c1)N1CCN(c2ccccn2)CC1 | 76.6% (active)
CCOc1cc(/C=C2/C(=O)N(c3ccccc3)N=C2C)ccc1OC(=O)c1ccco1 | 73.7% (active)
Cc1cccc(NC(=S)Nc2cccc3ccccc23)c1 | 19% (inactive)
O=C1N=c2ccccc2=C1c1c(O)n(-c2cccc(F)c2)[nH]c1=O | 12% (inactive)
FC(F)(F)c1ccccc1NC(=S)Nc1cccc2cnccc12 | 18.9% (inactive)
CCc1c(C)c2cc(Cl)c(O)c(CN(C)C)c2oc1=O | 14.3% (inactive)
CC(C)Cn1c(N)c(C(=O)NCC2CCCO2)c2nc3ccccc3nc21 (configuration not stated) | 0% (inactive)
O=[N+]([O-])c1ccc(C=Nc2ccc(Cl)c([N+](=O)[O-])c2)s1 | 98.4% (active)
CN(NC(=O)c1ccc(Cl)cc1)c1ncc(C(F)(F)F)cc1Cl | 2.5% (inactive)
O=c1c(-c2c(O)cc(O)c3c(=O)cc(-c4ccc(O)cc4)oc23)c(-c2ccc(O)cc2)oc2cc(O)cc(O)c12 | 99.8% (active)
Nc1nnc(-c2cc3c(ccc4ccccc43)oc2=O)s1 | 46.1% (active)
CCOC(=O)c1nn(-c2ccc3c(c2)CCN3C(C)=O)cc1O | 16.7% (inactive)
Cc1ccc(Cn2cccc(NS(C)(=O)=O)c2=O)cc1 | 26.5% (inactive)
O=C1CC(c2ccco2)CC(O)=C1C=Nc1cc(Cl)ccc1O (configuration not stated) | 54.5% (active)
Cc1ccc(Cn2nnnc2CN2CCC(NC(=O)C(C)(C)C)CC2)cc1 | -8.9% (inactive)
CN(C)c1cccc2cccc(N(C)C)c12 | 3.1% (inactive)
